Marburg entry inh: inhibitors of Marburg virus binding or cell entry | Marburg virus pseudotyped entry inhibition, cell reporter | Potency, µM (doses to about 37.8 µM), inactives show top-dose activity change, negative = inhibition, actives largely listed as inhibitors | 300,000 tested, 1.8% active | AID 540276; calls by dose curve; tested in HEK293 cells; also: potency is read from the fitted curve at half-maximal effect
HCMV antiviral: inhibitors of human cytomegalovirus | activity change, negative = inhibition, % at 57.5 µM | 410,000 tested, 4.5% active | HFF cells, HCMV-luciferase reporter, 72 h; active compounds read low; in the data active = activity change below about -60%; inconclusive = no clear call, values can overlap the other calls; inactive = above about -39%
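Screen run at 2 compound doses on HFFs infected with reporter HCMV, MOI 1 PFU/cell. Luciferase activity from cell lysates at 72 h post infection gave inhibition relative to buffer-only and Salinomycin wells.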
LASV entry inh: blocks Lassa virus binding to or entry into cells; Lassa virus pseudotype entry inhibition, cell reporter; Potency, µM (highest dose often 37.9 µM), for inactives: at the highest dose activity change, negative = inhibition, most hits filed as inhibitors; 300,000 tested, 1.2% active; AID 540256; calls by dose curve; tested in HEK293 cells; also: potency is read from the fitted curve at half-maximal effect; nearly all actives have a fitted effect of over 50% in size
FMDV antiviral: antivirals against foot and mouth disease virus | FMDV antiviral cell-based qHTS | Potency, µM (doses to about 57.9 µM), inactives show top-dose activity change, negative = inhibition, actives largely listed as inhibitors | 410,000 tested, 1.2% active; calls by dose curve; tested in HEK293T cells; also: read-out not given here; potency is read from the fitted curve at half-maximal effect; nearly all actives have a fitted effect of over 45% in size
Numbers without * were called inactive; u = inconclusive; x = no result given; + = active, no number; [ ] = another dose, or the depositor's remark. Only some compounds are listed: those with a hit (about 6.2% of all), similar ones and a draw of the others. % is scaled to controls: 0 for no effect and ±100 for the full control effect.

SMILES	Marburg entry inh	HCMV antiviral	LASV entry inh	FMDV antiviral
Cc1cc(C(=O)N/N=C/c2ccc3c(c2)OCO3)c(C)n1-c1ccc(F)cc1	-13%[46.1 µM]	u	6%	46%
C=CCn1c(N)c(C(=O)Nc2ccc(C)cc2)sc1=S	-3%	-91*	x	74%
C=CCn1c(C)c(C(C)=O)c(N2CCOCC2)nc1=S	-7%[46.1 µM]	-8	3%	-2%
C=CCOc1c(Cl)cc(C(=S)N2CCCC2)cc1OCC	-8%	-76*	u	-18%
COc1ccc(C(C(=O)NCc2ccccc2)N(C(=O)c2snc(C(N)=O)c2N)c2ccccc2OC)cc1OC (stereo not given)	-25%[46.1 µM]	-75*	-22%	-10%
Cc1c(NC(=O)/C(C#N)=C/c2ccccc2)c(=O)n(-c2ccccc2)n1C	-20%	-21	-18%	-25%
O=C(NCC1CC1)c1cc2c(c(-c3cccc(-c4ccccc4F)c3)n1)[C@H](CCO)N(C(=O)CC1CC1)C2	x	-11	x	-14%
Cc1nc2ncnn2c(N2CCN(S(=O)(=O)c3ccc(Br)cc3)CC2)c1C	-2%[46.1 µM]	-39	9%	u
CCN(CC)C1CCN(C(=O)c2ccc(OC3CCN(CCc4ccccc4)CC3)cc2)C1 (stereo not given)	x	-14	x	-8%
COCCn1c(-c2cc(OC)c(OC)c(OC)c2)nc2oc3ccccc3c(=O)c2c1=O	u	-65*	5.8µM*	0%
COC(=O)Nc1cc(C)nc2ccccc12	3%	30	8%	-5%
COc1ccccc1OCC(=O)Nc1sc2c(c1C(N)=O)CCC2	x	-3	x	-1%
COc1ccc(CCn2c(=N)c(C(=O)NCc3ccco3)cc3c(=O)n4ccccc4nc32)cc1	21µM*	u	-26%[14.3 µM]	-2%
CS(=O)(=O)c1ccccc1C(=O)Nc1ccccc1Cc1ccccc1	12%[46.1 µM]	8	u	4%
CCCOc1ccccc1C(=O)N1CCC(c2nc3ccccc3s2)CC1	-22%[46.1 µM]	-36	-27%[46.1 µM]	0%
Cc1ccc(N(C(=O)c2csnn2)C(C(=O)NC2CCCCC2)c2ccccn2)c(C)c1 (stereo not given)	-4%[46.1 µM]	-62*	-9%	18%
CCCCNC(=O)c1nc(C2CCN(S(=O)(=O)c3c(F)cccc3F)CC2)oc1-c1ccccc1	x	-36	x	-20%
N=C(N)c1ccc(OCCCCCOc2ccc(C(=N)N)cc2)cc1	u	-89*	u	u
Cc1ccccc1OCC(=O)NCC1CCCO1 (stereo not given)	0%	-6	2%	21%
COc1ccc(S(=O)(=O)N2CCC(Oc3ccc(-n4cnnn4)cc3)CC2)cc1OC	-18%[46.1 µM]	-64*	-2%[46.1 µM]	-29%
COC(=O)CC1=C(C(=O)OC)C(c2cccc(OCC(N)=O)c2)C(C#N)=C(N)O1 (stereo not given)	-30%	-101*	2%	-10%
Cc1ccc(S(=O)(=O)N2CCN(CCNC(=O)C(=O)Nc3ccc(F)cc3)CC2)cc1	u	-67*	1%	3%
CCN(CC)CCCOC(=O)C(OC(C)C)(c1ccccc1)c1ccccc1	12µM*	-37	16µM*	u
COc1cc2c(cc1OC)C(C)N(C(=O)c1c(C)noc1C)CC2 (stereo not given)	x	u	x	-7%
CN(C)C(=O)c1ccc(-c2ccc3ncnc(NCc4cccnc4)c3c2)cc1	x	x	x	-3%
SMILES	Marburg entry inh	HCMV antiviral	LASV entry inh	FMDV antiviral
CSc1nnc(-c2sc3cc(C(F)(F)F)cnc3c2-c2cccnc2)n1C	-17%[46.1 µM]	7	-21%	-23%
Cc1cccc2c1-c1sc(C(=O)Nc3cccnc3)cc1CO2	x	u	x	22%
Cc1cccc(N/N=C(\C(N)=O)C2=NC(C)(C)Cc3ccccc32)c1	u	-98*	6.3µM*	25µM*
Cc1cccc(N2CCN(C(=O)c3c(-c4ccccc4)noc3C)CC2)c1C	2.5µM*	-12	u	u
O=C1/C(=C/c2cccnc2)Oc2cc(OS(=O)(=O)c3ccc(F)cc3)ccc21	u	6	-22%	22µM*
Cc1ccc(C(=O)/C=C/c2cn(CC(O)CN3CCc4ccccc43)c3ccccc23)cc1 (stereo not given)	u	-74*	u	-5%
COc1ccccc1NS(=O)(=O)c1cc(NC(=S)Nc2cc(C)cc(C)c2)ccc1Cl	u	-82*	-21%	u
COc1ccc(C(=O)/C=C2\NCC3c4ccccc4CCN3C2=O)cc1 (stereo not given)	u	40	-10%	-13%
CC(=O)N1CCN(c2ccc(NC(=O)c3ccc([N+](=O)[O-])cc3Cl)cc2)CC1	u	-16	27%[46.1 µM]	-6%
COc1ccccc1NS(=O)(=O)c1cc(NC(=O)c2cccs2)ccc1N1CCCC1	u	u	12µM*	51%
Clc1ccc(-c2csc(N/N=C/c3cccnc3)n2)c(Cl)c1	u	-63*	7.3µM*	-9%
Cc1cc(N=Cc2c(O)n(-c3ccc4c(c3)OCO4)c(=O)c3ccccc23)ccn1	u	-92*	u	16%
COc1cc(C(=O)c2cc3c(cc2C)OCO3)cc(OC)c1OC	x	-68*	x	-7%
CCCCn1c(N)c(N(CCOC)C(=O)c2cc(-c3ccncc3)nc3ccccc23)c(=O)[nH]c1=O	12%	u	10%	0%
COc1ccc(OCCNC(=O)c2ccccc2OCC(=O)Nc2ccc(NC(C)=O)cc2)cc1	7.1µM*	-31	u	u
O=C1C(=O)c2cccnc2-c2ncccc21	x	-99*	x	4µM*
Cc1ccc2c(c1)S/C(=C\c1cccc[n+]1C)N2CCO	x	-97*	x	u
CC(C)(C)OC(=O)N1CCC(c2c(C(=O)NCc3ccccc3)cnn2-c2ccc(F)cc2)CC1	x	18	u	-13%
Cc1c(NS(=O)(=O)c2ccccc2)c(=O)n(-c2ccccc2)n1C	u	-10	-19%	2%
O=[N+]([O-])c1cccc(CSC2=NCCN2S(=O)(=O)c2ccccc2)c1	x	-74*	x	u
CCn1cc(/C=N/NS(=O)(=O)c2ccc(C)cc2)c(C)n1	-19%	4	3%	37%
CCOc1ccc(Cl)cc1/C=C1/C(=O)ON=C1C	14%[46.1 µM]	78	11%[46.1 µM]	40µM*
CC(=O)N1CC(C)Sc2ccc(S(=O)(=O)NCCc3ccc(C)cc3)cc21 (stereo not given)	x	u	x	-14%
CCN1CCCC1CNC(=O)c1ccc2c(c1)NC(=O)/C(=C\c1ccccc1Cl)S2 (stereo not given)	x	-63*	x	-20%
Nc1c(Cl)ncnc1N/N=C/c1cccnc1	22%[14.2 µM]	-13	-7%	-8%
SMILES	Marburg entry inh	HCMV antiviral	LASV entry inh	FMDV antiviral
N/C(=N/O)c1ccccc1N1CCC(Cc2ccccc2)CC1	x	-91*	x	52%
COC(=O)c1ccc(COC(=O)CCS(=O)(=O)c2ccc(C)cc2)cc1	-28%[46.1 µM]	-5	12%	-8%
CCOC(=O)[C@H](CCc1ccccc1)N[C@@H](C)C(=O)N1[C@H](C(=O)O)C[C@@H]2CCC[C@@H]21	x	9	x	-13%
O=C(Nc1cc(C(F)(F)F)ccc1N1CCOCC1)c1cccs1	u	13	-9%	-27%
Oc1ccccc1C=NNC(=S)Nc1ccc(F)cc1	u	-83*	u	34%
CCn1c(C)cc(C(=O)COC(=O)c2ccccc2[N+](=O)[O-])c1C	u	x	0.32µM*	5.6µM*
COCCNC(=O)C1(C)CCCN(C(=O)c2ccc3ccccc3c2)C1 (stereo not given)	x	7	x	-21%

Screens from PubChem.
